These results are taken from PubChem BioAssay.

A short description of test [1]: inhibitors of TNFa-induced NFkB p65 translocation, primary screen, imaging, HUVEC, MLSMR starter and 10KST1 sets (AID 438;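 active means inhibition above 20% together with a positive visual image hit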;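 further: compound added about 3h40 before a 20 min TNFalpha stimulation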;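 on inhibition: signal is the nuclear over cytoplasmic p65 intensity ratio per well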). The note with it: HUVEC TNFa-induced p65 nuclear translocation; cell count: measured here: nuclei count (cytotoxicity indicator), at 2.08 µM; inhibition: at 2 µM, stronger effect = higher value, 0% TNFa-plus-vehicle, 100% no-TNFa wells.
The nature of test [2]: inhibitors of mutant huntingtin aggregation, primary screen, imaging, exon1htt(103Q)mCFP cells, high-content imaging (AID 483;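 active means visual image review flags a hit and inhibition of aggregation exceeds 20%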;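 further: compound exposure lasted 3 days before fixation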;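 on nuclei count: percent of the per-plate median nuclei count of sample wells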). The following applies: exon1htt(103Q)mCFP cell line, aggregate imaging, at 2 µM; inhibition of aggregation: stronger effect = higher value; nuclei count: measured here: cell count, toxicity.
A short description of test [3]: inhibitors of E-selectin induction by TNFa, primary screen, imaging, HUVEC, immunofluorescence, MLSMR starter and 10KST1 sets (AID 487;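 active means visually confirmed hit in the image check and inhibition above 20%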;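 on inhibition: signal is fraction of cell area covered by stained E-selectin grains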;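 on nuclei count: 100% = median nuclei count of all wells on the same plate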). The following applies: HUVEC TNFalpha-induced E-selectin immunofluorescence imaging, at 2 µM; inhibition: stronger effect = higher value; nuclei count: measured here: cell number, toxicity.
Test [4] is described as follows: DUSP6 inhibitors restoring Erk phosphorylation by chemical complementation, primary imaging in DUSP6-transfected HeLa (AID 609;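 active means compounds giving at least 50% inhibition in the cell-based MKP-3 phosphatase rescue imaging test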;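 on inhibition: phospho-Erk level distribution per well compared with pooled transfected vehicle control wells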). The note with it: HeLa MKP-3 transfected, phospho-Erk imaging KS statistic, at 10 µM, cells stimulated with TPA for 15 min.
The target in test [5] is Dual specificity protein phosphatase 6 (Homo sapiens) (UniProt Q16828). The description is as above. The following applies: HeLa MKP-3 transfected, phospho-Erk imaging KS statistic; at 10 µM; stronger effect = higher value; cells stimulated with TPA for 15 min.
The target in test [6] is Voltage-gated potassium channel subunit beta-2 (Rattus norvegicus) (UniProt P62483). Description: KvBeta enzyme negative modulators, primary screen, biochemical, NADPH fluorescence (AID 622;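 active means fluorescence slope higher than the sample average by over 3 SD, cut at about -0.22 in these data, passing the limit was not always enough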;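 further: slope of raw intensity against log time taken from 70 to 1610 s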). The note with it: recombinant KvBeta, 4-cyanobenzaldehyde reduction, at 10 µM, stronger effect = higher value.
The target is the same in test [7]. In words: KvBeta positive modulators, primary screen, biochemical, NADPH fluorescence (AID 623;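 active means NADPH fluorescence slope more negative than the mean of all samples by about 3 SD, 99.7% confidence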;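 further: fluorescence intensity change per second fitted from 20 to 320 s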). The note with it: Recombinant KvBeta, NADPH fluorescence decrease slope, 10 min; at 10 µM; stronger effect = lower value.
For test [8], the target named is Alpha-2C adrenergic receptor (Homo sapiens) (UniProt P18825). In words: modulators of alpha2C/GIRK thallium flux, primary screen, cell-based, HEK293 alpha2C/GIRK1/2 (AID 624;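 active means fluorescence slope after compound addition differing from the mean of all screened samples at 99.7% confidence, in either direction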;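 further: slope of fluorescence ratio to pre-addition baseline per second over 15 to 24 s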). The note with it: thallium flux BTC fluorescence, at 10 µM, actives lie on both sides.
Test [9] can be described thus: inhibitors of larval lipid processing in zebrafish, primary screen, whole organism, PED6 fluorescence, gall bladder and intestine (AID 686;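 active means a full or partial loss of lipid-probe fluorescence in the fish gall bladder, intestine or both, judged by eye; inactive means no fluorescence loss, or compound toxic to the fish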;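 further: larvae 5 to 7 days old with five fish per well; signal comes from phospholipase A2 cleavage of quenched PED6 carried via bile; overnight exposure to compound and PED6 before scoring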). The following applies: Zebrafish larvae PED6 lipid processing, fluorescence scoring; screened at 20 µM (by protocol).
A short description of test [10]: inhibitors of Chlamydomonas gravitaxis, primary screen, whole organism, Chlamydomonas reinhardtii, WT vs cilia-less mutant, absorbance, 96-well (AID 463189).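 Further: 0% = wild type cc124 cells in DMSO and 100% = ciliumless bld1 mutant cells.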 The note with it: OD600 absorbance, 2 days, at 10 µM, stronger effect = higher value.
Test [11] in a line: inhibitors of Sendai virus-induced IRF3 signaling, primary screen, TLR/RLR signaling modifier project, cell-based, Sendai virus stimulus, luciferase, 10K MLSCN set (AID 602276;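 active means inhibition at or above 50% at 10 µM; inactive means inhibition below 50%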;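 further: firefly luciferase from ISG56 promoter only with Renilla not read in this screen; 0% = Sendai virus plus DMSO and 100% = medium plus DMSO without virus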). The note with it: HEK293 RL24 IRF3 luciferase reporter, at 10 µM, stronger effect = higher value.
A short description of test [12]: inhibitors of poly I:C-induced TLR3 signaling, primary screen, cell-based, poly I:C stimulus, luciferase, 10K MLSCN set (AID 602277;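 active means inhibition of the reporter signal at or above 50%; inactive means inhibition below 50%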). The note with it: HEK293-TLR3 RL24 IRF3 luciferase reporter, at 10 µM, stronger effect = higher value.
Test [13] concerns the target Muscarinic acetylcholine receptor M4 (Homo sapiens) (UniProt P08173). In words: compounds altering M4/GIRK thallium flux, either direction, primary screen, M4 allosteric agonist project, cell-based, HEK293 M4/GIRK, BTC-AM (AID 625;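 active means fluorescence slope after compound addition differing from the mean of all tested samples at 99.7% confidence, mostly higher but some lower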;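 further: thallium influx through GIRK channels coupled to M4 in HEK293 cells with BTC-AM dye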). The note with it: at 10 µM, actives lie on both sides.
The mark [14] stands for this setting: measured here: cell density z-score.
The mark [15] stands for this setting: measured here: nuclear c-Myc green intensity z-score.
[16] abbreviates: measured here: nuclear pErk red intensity z-score, stronger effect = higher value.

Where “and” joins values, the source holds several entries; their conditions need not be identical. Equal entries are not always repeated. Calls of active or inactive are those of the source.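 How the source made its calls, unless noted: active means inhibition at or above 50% relative to wild type and mutant plate controls; inactive means inhibition below 50%.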

Chain of Voltage-gated potassium channel subunit beta-2 (Rattus norvegicus) (P62483 whole entry, looked up): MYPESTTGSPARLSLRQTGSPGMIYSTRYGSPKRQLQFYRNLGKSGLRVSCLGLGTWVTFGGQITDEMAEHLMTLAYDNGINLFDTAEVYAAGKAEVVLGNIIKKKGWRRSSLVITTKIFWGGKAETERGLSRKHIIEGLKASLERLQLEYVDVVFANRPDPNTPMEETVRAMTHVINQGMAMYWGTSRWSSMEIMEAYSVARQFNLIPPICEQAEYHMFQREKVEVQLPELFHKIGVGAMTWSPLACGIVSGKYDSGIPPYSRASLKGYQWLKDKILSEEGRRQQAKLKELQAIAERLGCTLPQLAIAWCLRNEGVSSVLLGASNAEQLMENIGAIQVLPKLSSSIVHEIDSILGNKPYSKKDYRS
Chain of Alpha-2C adrenergic receptor (Homo sapiens) (P18825 whole entry, looked up): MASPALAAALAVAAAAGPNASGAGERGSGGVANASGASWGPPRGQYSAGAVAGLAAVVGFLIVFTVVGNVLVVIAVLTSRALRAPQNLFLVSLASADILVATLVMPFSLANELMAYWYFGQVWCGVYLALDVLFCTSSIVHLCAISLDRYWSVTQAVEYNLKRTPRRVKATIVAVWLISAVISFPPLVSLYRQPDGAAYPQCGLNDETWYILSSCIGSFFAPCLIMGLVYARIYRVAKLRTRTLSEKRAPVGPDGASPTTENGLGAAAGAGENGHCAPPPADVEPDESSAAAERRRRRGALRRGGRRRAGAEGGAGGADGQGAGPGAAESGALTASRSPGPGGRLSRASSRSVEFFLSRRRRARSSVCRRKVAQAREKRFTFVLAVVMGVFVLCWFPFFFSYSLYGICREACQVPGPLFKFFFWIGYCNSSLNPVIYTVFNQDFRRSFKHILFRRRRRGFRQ
Chain of Dual specificity protein phosphatase 6 (Homo sapiens) (Q16828 whole entry, looked up): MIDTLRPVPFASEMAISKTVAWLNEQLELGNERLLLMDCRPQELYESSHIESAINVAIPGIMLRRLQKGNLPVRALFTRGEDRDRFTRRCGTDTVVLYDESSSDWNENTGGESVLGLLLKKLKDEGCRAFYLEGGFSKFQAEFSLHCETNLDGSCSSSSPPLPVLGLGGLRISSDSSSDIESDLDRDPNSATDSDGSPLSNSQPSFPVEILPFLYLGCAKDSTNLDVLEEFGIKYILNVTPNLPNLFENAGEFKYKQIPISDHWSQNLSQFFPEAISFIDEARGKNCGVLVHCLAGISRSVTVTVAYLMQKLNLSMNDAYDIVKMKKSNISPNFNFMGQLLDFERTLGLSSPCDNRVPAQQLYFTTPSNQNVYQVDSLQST
Chain of Muscarinic acetylcholine receptor M4 (Homo sapiens) (P08173 whole entry, looked up): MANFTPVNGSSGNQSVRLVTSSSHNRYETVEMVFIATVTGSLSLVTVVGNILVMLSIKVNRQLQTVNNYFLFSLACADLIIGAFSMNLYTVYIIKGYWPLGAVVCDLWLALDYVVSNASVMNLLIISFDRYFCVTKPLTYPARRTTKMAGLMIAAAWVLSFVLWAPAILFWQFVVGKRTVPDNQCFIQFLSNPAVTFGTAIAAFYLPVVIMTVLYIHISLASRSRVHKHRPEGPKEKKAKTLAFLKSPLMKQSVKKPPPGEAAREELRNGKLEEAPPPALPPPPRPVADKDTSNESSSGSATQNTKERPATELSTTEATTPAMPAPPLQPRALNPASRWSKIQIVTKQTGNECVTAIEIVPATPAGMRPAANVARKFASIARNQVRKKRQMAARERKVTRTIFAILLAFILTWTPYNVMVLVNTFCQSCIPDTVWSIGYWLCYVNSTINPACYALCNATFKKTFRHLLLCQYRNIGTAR

On to `Cc1c(Cl)cccc1Nc1ccccc1C(=O)O`, for which, in test [1], the cell count worked out at 612. The inhibition was -8.8% (inactive) in test [1]; -156% (inactive) in [3]; 5.42% (inactive) in test [5]; -6.31% (inactive) in test [10]; 4.32% (inactive) in [11]; 19.5% (inactive) in test [12]. The inhibition of aggregation in test [2] is 17.9% (inactive). Also, the nuclei count in [2] amounted to 108%; in test [3], 129%. Moreover, the results for the z-score in test [4] (setting [14]), in test [4] (setting [15]) and in [4] (setting [16]) were -0.93, -0.312 and 1.31, respectively. Further, the fluorescence slope in test [6] is -0.466 (inactive). For the same molecule, the NADPH fluorescence slope in test [7] is -4.7e-06 (inactive). The slope in test [8] was 0.00655 (inactive). Besides, the outcome in test [9] was inactive.

Take `CN(C)c1nc(OCCOC(=O)Nc2ccc(Cl)cc2Cl)nc(N(C)C)n1`: in [1], the cell count came out at 397. For the same molecule, the inhibition was -14.7% (inactive) in [1]; -100% (inactive) in test [3]; -5.26% (inactive) in test [5]; -0.1% (inactive) in test [10]; 11.3% (inactive) in test [11]; 0.088% (inactive) in test [12]. Further, the inhibition of aggregation in test [2] was -0.2% (inactive). For the same molecule, the nuclei count came out at 56.4% in [2] and 122% in [3]. The z-score in test [4] (setting [14]) was 0.138; in [4] (setting [15]), 0.513; in [4] (setting [16]) it was -0.605. The fluorescence slope in test [6] was -0.48 (inactive). For the same molecule, the NADPH fluorescence slope in test [7] is -8.2e-05 (inactive). Further, the slope in test [8] is 0.00682 (inactive). Moreover, the molecule was called inactive in test [9].

Regarding `CCCCc1nc(NCCN2CCOCC2)c(C#N)c2c1COC(C)(C)C2`, the cell count in [1] worked out at 472. Further, the inhibition in [1] is -7.6% (inactive); in test [3], -75.1% (inactive); in test [5], 3.42% (inactive); in test [10], 98.1% (active); in [11], 15.9% (inactive); in test [12], 10.1% (inactive). Further, in [2], the inhibition of aggregation was -37.3% (inactive). The nuclei count in [2] was determined as 122%; in test [3], 116%. For the same molecule, the z-score in test [4] (setting [14]) was -1.08; in test [4] (setting [15]), 2.36; in test [4] (setting [16]), -1.06. Further, the fluorescence slope in [6] is -0.542 (inactive); in [13], 0.00481 (inactive). Further, in test [7], the NADPH fluorescence slope is 8.4e-06 (inactive). In addition, the slope in [8] is 0.00518 (inactive). Moreover, in test [9], the result was inactive.

Take `COc1ccc(C(=O)Nc2cccnc2)cc1C(=O)Nc1cccnc1`: the cell count in test [1] stood at 654. In addition, the inhibition in [1] is 4.4% (inactive); in test [3] it was -4.7% (inactive); in test [5], 23.4% (inactive); in [10], -3.27% (inactive); in [11], 11.5% (inactive); in [12] it was 36% (inactive). Moreover, the inhibition of aggregation in test [2] is -4.7% (inactive). For the same molecule, the nuclei count was determined as 101% in test [2] and 72.8% in test [3]. The z-score in [4] (setting [14]) was 0.737; in test [4] (setting [15]), -0.175; in test [4] (setting [16]), -0.517. Further, the fluorescence slope in test [6] is -0.448 (inactive). The NADPH fluorescence slope in [7] was -4.6e-05 (inactive). The slope in test [8] was 0.00454 (inactive). For the same molecule, the outcome in test [9] was inactive.

As to `O=C(O)c1cccnc1Nc1cccc(C(F)(F)F)c1`, the cell count in [1] is 579. In addition, the inhibition in test [1] is -0.7% (inactive); in test [3], -109% (inactive); in [5], 3.59% (inactive); in test [10], 0.869% (inactive) and -7.21% (inactive); in test [11], 17.3% (inactive); in test [12], 24.1% (inactive). Also, the inhibition of aggregation in test [2] was 7.2% (inactive). The nuclei count in test [2] was found to be 55.6%; in test [3] it was 125%. Moreover, the z-score is -1.55 in test [4] (setting [14]), -0.913 in [4] (setting [15]) and 0.921 in [4] (setting [16]). Further, the fluorescence slope in test [6] is -0.507 (inactive). In addition, the NADPH fluorescence slope in [7] was -5.7e-05 (inactive). Besides, in test [8], the slope was 0.00519 (inactive). Further, the call in test [9] was inactive.

For `Cc1cc(C)n(CC(=O)n2c3c(c4ccccc42)CCCC3)n1`, in [1], the cell count is 515. Also, the inhibition in test [1] is -6.5% (inactive); in test [3], -92.5% (inactive); in [5], -1.98% (inactive); in test [10] it was -0.753% (inactive); in [11], -7.05% (inactive); in test [12], 1.75% (inactive). In test [2], the inhibition of aggregation is 13.5% (inactive). Further, the nuclei count amounted to 99.3% in test [2] and 130% in [3]. Moreover, the z-score in [4] (setting [14]) was -0.283; in test [4] (setting [15]) it was 1.41; in test [4] (setting [16]), 0.335. Further, in [6], the fluorescence slope is -0.53 (inactive). In test [7], the NADPH fluorescence slope was -3.4e-05 (inactive). Also, in test [8], the slope is 0.0062 (inactive). Moreover, the outcome in test [9] was inactive.

As to `CCCN(CCC)S(=O)(=O)c1ccc(C(=O)O)cc1`, the cell count in test [1] amounted to 623. The inhibition in test [1] was -9.8% (inactive); in [3], -101% (inactive); in [5], -2.46% (inactive); in test [10], -3.99% (inactive); in test [11], 0.7% (inactive); in test [12], 13.7% (inactive). Further, the inhibition of aggregation in [2] is 6.1% (inactive). The nuclei count worked out at 108% in test [2] and 118% in test [3]. Also, the z-score worked out at 0.315 in test [4] (setting [14]), 0.261 in [4] (setting [15]) and 0.309 in test [4] (setting [16]). The fluorescence slope in [6] was -0.448 (inactive). In addition, the NADPH fluorescence slope in test [7] is 3.2e-06 (inactive). Moreover, the slope in test [8] is 0.00488 (inactive). In [9], the outcome was inactive.

With `O=C(O)c1ccccc1S`, in test [1], the cell count is 650. The inhibition in [1] is -5% (inactive); in test [3], -76.8% (inactive); in [5], 21.2% (inactive); in test [10] it was -11% (inactive); in [11], 6.85% (inactive); in test [12], 19% (inactive). Also, the inhibition of aggregation in test [2] is 6.8% (inactive). The nuclei count in test [2] was determined as 96.1%; in test [3], 126%. Besides, the z-score was 1.28 in test [4] (setting [14]), 1.34 in test [4] (setting [15]) and -0.494 in [4] (setting [16]). Also, the fluorescence slope in [6] is -0.435 (inactive). The NADPH fluorescence slope in test [7] is -8.2e-05 (inactive). Also, the slope in [8] is 0.00404 (inactive). Moreover, in test [9], the call was inactive.

For the molecule `C[C@]12C[C@H](O)[C@H]3[C@@H](CCC4=CC(=O)CC[C@@]43C)[C@@H]1CC[C@@H]2C(=O)CO`, the cell count in [1] worked out at 627. The inhibition in test [1] was -3.6% (inactive); in [3], -37.7% (inactive); in test [5], 9.37% (inactive); in test [10], 3.78% (inactive) and -16.2% (inactive); in test [11] it was 5.57% (inactive); in [12] it was 32.8% (inactive). For the same molecule, in test [2], the inhibition of aggregation is -21.5% (inactive). Further, the figures for the nuclei count in [2] and in test [3] were 101% and 102%, respectively. Also, the z-score is 0.905 in [4] (setting [14]), 0.0812 in test [4] (setting [15]) and -0.546 in test [4] (setting [16]). Moreover, the fluorescence slope in test [6] is -0.526 (inactive). For the same molecule, the NADPH fluorescence slope in test [7] is -4.5e-06 (inactive). Also, the slope in [8] is 0.00481 (inactive). Moreover, the result in test [9] was inactive.
